Reference: PubChem BioAssay (EPA / NIEHS)
Records with an inconclusive call do not appear. Activity calls are given as the source filed them. The calls were made as follows: active = hit-call score of the fitted dose curve at least 0.9, where 1 is the maximum; inconclusive = response in the unintended direction; inactive = score below 0.9.

Molecular target: sheep Cyclooxygenase-1 (Cox1), PTGS1 (gene 443551) (UniProt P05979)
Experiment: NVS_ENZ_oCOX1: NovaScreen (NVS) Enzymatic Assay for sheep Cyclooxygenase-1 (Cox1) (AID 2283239);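 also: actives reduce cyclooxygenase activity so potencies are for inhibitors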
Protocol: NVS_ENZ_oCOX1 is a biochemical, single-readout assay that uses extracted gene-proteins from Ovine seminal vesicles in a tissue-based cell-free assay. Measurements were taken 0.66 hour after chemical dosing in a 96-well plate.NVS_ENZ_oCOX1 is one of one assay component(s) measured or calculated from the NVS_ENZ_oCOX1 assay. It is designed to make measurements of enzyme activity, a form of enzyme reporter, as detected with absorbance signals by Colorimetric technology.Data from the assay component NVS_ENZ_oCOX1 was analyzed into 1 assay endpoint. This assay endpoint, NVS_ENZ_oCOX1, was analyzed in the positive analysis fitting direction relative to DMSO as the negative control and baseline of activity. Using a type of enzyme reporter, loss-of-signal activity can be used to understand changes in the enzymatic activity as they relate to the gene PTGS1. Furthermore, this assay endpoint can be referred to as a primary readout, because this assay has produced multiple assay endpoints where this one serves a enzymatic activity function. To generalize the intended target to other relatable targets, this assay endpoint is annotated to the oxidoreductase intended target family, where the subfamily is cyclooxygenase.
Binding assays used specific radioligands (tritiated, iodinated) with non-radioactive competitive displacement ligands in agonist or antagonist protocols (as indicated) and various reference compounds and inhibitors to titrate specific binding to receptors and transporters. Most enzyme assays (CYPs, kinases, phosphatases, proteases, HDACs) used recombinant protein and specific substrates (fluorescence mostly, some colorimetric and radioactive) and inhibitors, followed by a biochemical separation of substrate and product. All assays for the biochemical HTS were initially run in duplicate at a single concentration (10 uM for CYP450 assays and 25 uM for all others). […] Each assay was run with positive and negative controls, and concurrent controls on every plate. The follow-up (secondary) screen tested active chemical-pairs in concentration series, as well as a few additional assays not tested in the primary screen, some selected negative inactives, and several cases re-run in the concentration series for confirmatory purposes.

Chain of sheep Cyclooxygenase-1 (Cox1), PTGS1 (gene 443551) (P05979 whole entry, looked up): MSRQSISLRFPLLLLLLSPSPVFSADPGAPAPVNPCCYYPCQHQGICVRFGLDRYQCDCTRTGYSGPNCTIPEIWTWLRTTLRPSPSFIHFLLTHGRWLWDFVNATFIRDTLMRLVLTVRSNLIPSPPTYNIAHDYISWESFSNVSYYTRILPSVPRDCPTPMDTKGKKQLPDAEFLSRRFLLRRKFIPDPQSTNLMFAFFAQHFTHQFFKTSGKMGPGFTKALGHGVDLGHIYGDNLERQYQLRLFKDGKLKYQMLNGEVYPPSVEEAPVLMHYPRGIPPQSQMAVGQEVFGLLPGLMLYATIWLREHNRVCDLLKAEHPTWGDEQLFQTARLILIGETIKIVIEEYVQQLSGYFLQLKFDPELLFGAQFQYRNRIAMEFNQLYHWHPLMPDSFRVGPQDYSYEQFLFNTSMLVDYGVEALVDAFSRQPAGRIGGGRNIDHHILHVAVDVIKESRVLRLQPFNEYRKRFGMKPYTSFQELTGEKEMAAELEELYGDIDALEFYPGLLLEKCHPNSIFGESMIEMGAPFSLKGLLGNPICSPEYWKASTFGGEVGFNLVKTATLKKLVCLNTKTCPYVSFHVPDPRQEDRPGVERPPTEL

SMILES	AC50	outcome
Oc1c(Cl)cc(Cl)c(Cl)c1Cc1c(O)c(Cl)cc(Cl)c1Cl	15.6 µM (active)	–
CN(C)C(=O)Nc1ccc(Oc2ccc(Cl)cc2)cc1	25 µM (active)	–
CCOC(=O)[C@@H](C)Oc1ccc(Oc2nc3ccc(Cl)cc3o2)cc1	–	inactive
CC(=O)C1(C)CC2=C(CCCC2(C)C)CC1C (stereo not drawn)	–	inactive
O=[N+]([O-])c1ccc(O)cc1C(F)(F)F	–	inactive
c1ccc(CCc2ccccc2)cc1	–	inactive
CC1(C)C2=CCCC(C)(C)[C@]23CC[C@H]1C3	16.4 µM (active)	–
COc1cc(Cl)c(OC)cc1N	25 µM (active)	–
[O-]n1ccccc1=S.[O-]n1ccccc1=S.[Zn+2]	5.57 µM (active)	–
CCCCCCCCCCCCCCCC(=O)OC/C=C(C)/C=C/C=C(C)/C=C/C1=C(C)CCCC1(C)C	42.8 µM (active)	–
CS(=O)(=O)OCCCCOS(C)(=O)=O	–	inactive
c1ccc2[nH]cnc2c1	–	inactive
CC(=O)Nc1ccc(C(=O)CCl)cc1	–	inactive
